Screens deposited in PubChem BioAssay by Broad Institute.
Shown is part of a subset that was picked to be rich in hits.
MITF inhib = blocks MITF activity; TRPM1 promoter luciferase, luminescence, 24 h; inhibition, % (no concentration beside the values); 37,000 compounds, 0.28% hits; AID 2240; in the data active = inhibition above about 85%;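 note: human melanocyte line stably carrying TRPM1 promoter luciferase reporter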
BJeLR viability = compounds reducing viability of BJeLR cells | BJeLR fibroblasts viability, CellTiterGlo ATP luminescence, 48 h; HRASV12, hTERT and SV40 LT/ST transformed | viability loss activity score, % (test concentration not listed) | 30,000 compounds, 0.64% hits | AID 2275; in the data active = viability loss activity score above about 50%;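 note: higher score means fewer live cells and less ATP luminescence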
Shh pathway inh = blocks Sonic Hedgehog signaling; 22,000 compounds, 2.1% hits; AID 2313; inhibition, % (no concentration beside the values); Shh-LIGHT2 Gli-luciferase reporter, 30 h;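 active = mean inhibition across valid replicates above about 65%, limit read from the data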;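 note: pathway switched on by Shh-conditioned medium diluted 1 in 25 in low serum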
* hit, by the source's call; ? = inconclusive; / = not tested or not shown.

SMILES	MITF inhib	BJeLR viability	Shh pathway inh
C/C=C\C(=O)O[C@@H]1C[C@H]2O[C@@H]3C=C(C)C(=O)C[C@]3(C)[C@]1(C)[C@]21CO1	91.9*	101.0*	65.0*
COc1ccc2c(c1OC)C(=O)O[C@H]2[C@@H]1c2cc3c(cc2CCN1C)OCO3	10.2	1.3	-39.4
CN(C(=O)c1ccc(Cl)cc1)c1ccc(Cl)cc1C(=O)c1ccccc1	/	1.6	/
Cc1ccc(NC(=O)c2cccc(OC(=O)N(C)c3ccccc3)c2)cc1C	5.0	0.4	76.4*
Cc1ccc(S(=O)(=O)N2CCCCC2)cc1C(=O)Oc1cccc2cccnc12	-27.9	-3.7	-14.3
C[CH2][Hg][S]c1ccccc1C(=O)O	105.0*	141.9*	?
COc1cc2c(c(OC)c1OC)-c1cc3c(cc1[C@H](OC(C)=O)[C@H]1COC(=O)[C@@H]1C2)OCO3	26.2	60.1*	82.9*
CC(C)(C)c1nc2ccccc2c(=O)n1-c1ccc(F)cc1F	2.0	7.4	1.3
CC(C)(C)c1cc(C=C(C#N)C#N)cc(Br)c1O	78.3	8.1	88.1*
CCCCn1c(=O)c(C(=O)NCc2ccccn2)c(O)c2ccccc21	31.9	/	/
O=C(c1ccco1)c1cn(CCCOc2ccccc2)c2ccccc12	-0.1	/	/
CC(O)CN1CC2CC(C1)c1cccc(=O)n1C2 (centres undefined)	/	-1.5	/
COc1ccccc1OCCCn1cc(C(=O)c2ccccc2)c2ccccc21	9.0	/	/
C=C(CO)C(=O)O[C@H]1C/C(C)=C\CC/C(CO)=C\[C@H]2OC(=O)C(=C)[C@H]12	-15.3	3.6	6.7
CCN1C[C@]2(C)CC[C@H](OC)[C@@]34C2[C@H](O)C([C@@H]13)[C@@]1(OC)C[C@H](OC)[C@H]2C[C@@H]4[C@@H]1[C@H]2O	-13.2	3.1	-12.1
C[C@@H]1C[C@@H]([C@H](O)CC2CC(=O)NC(=O)C2)C(=O)[C@@H](C)C1	72.3	61.4*	50.0
CC1(C)C(C(=O)Nc2nccs2)C1(C)C	-2.8	-3.6	-29.8
OC[C@H]1O[C@@H](Oc2ccc(/C=C/c3cc(O)cc(O)c3)cc2O)[C@H](O)[C@@H](O)[C@@H]1O	/	/	-18.1
O=C(c1ccc2nc(N3CCCCC3)sc2c1)N1CCC2(CC1)OCCO2	/	6.0	/
N#CC(c1ccccc1)c1ccccc1	/	-5.9	/
CCc1ccc(CN2CCN(Cc3ccc(CC)cc3)CC2)cc1	/	3.7	/
C[C@@H]1O[C@@H](O[C@@H]2C=C3CCC4C(CC[C@]5(C)[C@@H](c6ccc(=O)oc6)CC[C@]45O)[C@@]3(C)CC2)[C@H](O)[C@H](O)[C@H]1O (some centres undefined)	41.6	121.3*	-21.0
CN[C@@H]1C[C@@]2(C)O[C@@H]([C@@H]1OC)n1c3ccccc3c3c4c(c5c6ccccc6n2c5c31)C(=O)NC4	100.8*	126.7*	103.0*
CCc1ccc(NC2=NCCS2)cc1	/	7.3	/
O=C1C=C2C=C[C@@H]3C[C@@]2(O1)[C@H]1CCCCN31	25.2	-1.9	72.1*
SMILES	MITF inhib	BJeLR viability	Shh pathway inh
CC(C)N(C(=O)SCC(Cl)=C(Cl)Cl)C(C)C	7.2	10.7	-5.7
Cc1[nH]c2ccccc2c1CCNCC(C)(C)C	/	-7.5	/
CCCCc1nc2ccccc2c(=O)n1-c1ccc(C)cc1	/	-1.1	/
N#Cc1c(/N=C/c2cc(Br)ccc2O)sc2c1C1CCN2CC1	/	-2.4	/
N#CC1(P(=S)(c2ccccc2)c2ccccc2)CCCC1	/	-0.9	/
CNc1ccccc1C(=O)O	-8.6	-6.5	1.9
Cc1nc(-c2ccccc2)nc(OC(=O)N(C)C)c1Oc1cccc(C(F)(F)F)c1	/	3.4	/
CCCc1nc(-c2ccccn2)nc(OC(=O)N(C)C)c1Cc1c(F)cccc1Cl	/	-4.1	/
Cc1ccc(-c2nc(Cn3cc(C=C4C(=O)N(C)C(=O)N(C)C4=O)c4ccccc43)no2)cc1	/	-2.1	/
CC(=O)OC[C@]12CCC(C)=C[C@H]1O[C@@H]1[C@H](O)[C@@H](OC(C)=O)[C@@]2(C)[C@]12CO2	92.0*	122.4*	109.4*
COc1ccc(OC)c(NC(=S)NCCc2cnc[nH]2)c1	-10.5	/	/
CC1(C)C(=O)C=C[C@@]2(C)C1C(=O)C(=O)[C@]1(C)C2CC[C@@]2(C)[C@H](c3ccoc3)C[C@H]3O[C@]321 (some centres undefined)	107.9*	27.3	-14.1
NC1=C(C(=O)OCc2ccccc2)C2(C(=O)Nc3ccc(Br)cc32)C2=C(O1)C(=O)CCC2 (centres undefined)	9.9	-3.3	-16.0
C/C1=C/[C@@H](C)C/C=C/[C@H]2[C@@H]3O[C@]3(C)[C@@H](C)[C@H]3[C@H](Cc4c[nH]c5ccccc45)NC(=O)[C@]32C(=O)/C=C\C(=O)[C@@H]1O	/	/	102.3*
CN1Cc2c(ccc3c2OCO3)C2C(O)Cc3cc4c(cc3C21)OCO4 (centres undefined)	22.9	72.1*	82.1*
C/C=C(/C)C(=O)O[C@H]1C(C)=C2[C@H]([C@@H]1OC(=O)CCCCC)[C@@](C)(OC(C)=O)C[C@H](OC(=O)CCC)[C@@]1(O)[C@H]2OC(=O)[C@@]1(C)O	69.3	25.9	105.1*
CC(=O)OC1CCC2(C)C(=CCC3C4CCC(=O)C4(C)CCC32)C1 (centres undefined)	-1.9	-1.5	-9.3
O=C(O)c1[nH]c2ccc(Cl)cc2c1CC(=O)N1CCC2(CC1)OCCO2	/	2.2	/
COc1cccc(OC)c1C1=NCC(=O)Nc2c1oc1ccc(Br)cc21	/	55.3*	/
CCC(C)(O)C(=O)O[C@H]1C(=O)O[C@@H]2C[C@H]3C(C)=CC(=O)[C@@H](O)[C@]3(C)[C@H]3[C@@]4(O)OC[C@]32[C@@H]1[C@@H](C)[C@H]4O (some centres undefined)	91.6*	113.6*	67.3*
NCCC1COc2ccccc2O1 (centres undefined)	/	-2.2	/
CC(=O)OC[C@]12C[C@H](O)C(C)=C[C@H]1O[C@@H]1[C@H](O)[C@@H](OC(C)=O)[C@@]2(C)[C@]12CO2	90.2*	118.7*	95.8*
COC1CC(OC2CCC3(C)C(CCC4C3CCC3(C)C(C5=CC(=O)OC5)C(OC(C)=O)CC43O)C2)OC(C)C1OC1OC(COC2OC(CO)C(O)C(O)C2O)C(O)C(O)C1O (centres undefined)	20.1	96.0*	3.1
COc1ccc(CC2C(=O)OCC2Cc2ccc3c(c2)OCO3)cc1OC (centres undefined)	6.5	-4.2	12.1
OC[C@H]1O[C@@H](n2cnc3cc(Cl)c(Cl)cc32)C(O)[C@H]1O (some centres undefined)	-21.5	-4.3	39.4
CC1=CC(=O)C2=C(C)C[C@H](O)[C@@H]3[C@H](OC(=O)[C@@H]3C)[C@@H]12	/	/	-17.8
C=C(CO)C(=O)O[C@H]1CC(=C)[C@@H]2C[C@H](O)C(=C)[C@@H]2[C@H]2OC(=O)C(=C)[C@@H]21	-44.9	7.1	89.7*
CC1(C)C(C(=O)Nc2ccc(S(=O)(=O)c3ccc(NC(=O)C4C(C)(C)C4(C)C)cc3)cc2)C1(C)C	-8.7	2.0	-20.2
COc1ccc(CC2(CCc3ccncc3)C(=O)NC(=O)N(c3cccc(C)c3)C2=O)c(OC)c1 (centres undefined)	-23.5	/	/
Cc1ccc2[nH]cc(CC(C)N)c2c1 (centres undefined)	/	4.5	/
